# From article PMC7862700, “An all-to-all approach to the identification of sequence-specific readers for epigenetic DNA modifications on cytosine”
# How the values were obtained:
# Assay in all cases: DAPPL (digital affinity profiling via proximity ligation, sequencing); 10 mM Tris-HCl pH 7.5, 50 mM NaCl, 1 mM DTT, 4% glycerol, room temperature, 30 min; GST-TFs on glutathione beads, 16-mer random dsDNA library, 0.1% formaldehyde crosslink after washing; high values mean tight binding
# FLI1 = target: T1, FLI1 (Homo sapiens, UniProt Q01543 1-452); conditions: protein: recombinant; tags: N-terminal GST; dsDNA, one strand shown
# T1 sequence: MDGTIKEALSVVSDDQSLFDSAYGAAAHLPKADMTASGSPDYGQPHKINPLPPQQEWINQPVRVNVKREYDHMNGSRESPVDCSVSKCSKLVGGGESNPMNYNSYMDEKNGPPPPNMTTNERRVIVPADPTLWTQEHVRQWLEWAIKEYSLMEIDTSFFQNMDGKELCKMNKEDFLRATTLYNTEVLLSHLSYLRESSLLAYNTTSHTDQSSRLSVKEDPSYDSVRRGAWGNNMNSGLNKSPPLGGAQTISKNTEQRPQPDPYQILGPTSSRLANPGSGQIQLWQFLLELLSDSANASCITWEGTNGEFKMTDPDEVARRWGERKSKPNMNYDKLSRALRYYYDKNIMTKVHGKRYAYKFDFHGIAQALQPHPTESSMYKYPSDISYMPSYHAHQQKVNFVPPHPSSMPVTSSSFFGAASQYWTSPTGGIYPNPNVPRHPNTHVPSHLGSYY
# How it was run: (§1)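 After expression in yeast as GST fusions, human transcription factors were bound to glutathione beads, DNA-barcoded and mixed with a tag-only sample. The pools were incubated with 200 nmole of a 16-mer random double-stranded DNA library in Tris/NaCl/DTT/glycerol buffer (30 min, room temperature), washed and crosslinked with 0.1% formaldehyde. Proximity ligation with BsaI/T4 ligase ran for 1 h at 37 °C, before PCR amplification and sequencing on an Illumina NextSeq500. Binding signal is a hexamer's read frequency for a factor divided by its frequency for the tag-only sample.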
# ELK1 = target: T2, ELK1 (Homo sapiens, UniProt P19419 1-428); conditions: protein: recombinant; tags: N-terminal GST; dsDNA, one strand shown
# T2 sequence: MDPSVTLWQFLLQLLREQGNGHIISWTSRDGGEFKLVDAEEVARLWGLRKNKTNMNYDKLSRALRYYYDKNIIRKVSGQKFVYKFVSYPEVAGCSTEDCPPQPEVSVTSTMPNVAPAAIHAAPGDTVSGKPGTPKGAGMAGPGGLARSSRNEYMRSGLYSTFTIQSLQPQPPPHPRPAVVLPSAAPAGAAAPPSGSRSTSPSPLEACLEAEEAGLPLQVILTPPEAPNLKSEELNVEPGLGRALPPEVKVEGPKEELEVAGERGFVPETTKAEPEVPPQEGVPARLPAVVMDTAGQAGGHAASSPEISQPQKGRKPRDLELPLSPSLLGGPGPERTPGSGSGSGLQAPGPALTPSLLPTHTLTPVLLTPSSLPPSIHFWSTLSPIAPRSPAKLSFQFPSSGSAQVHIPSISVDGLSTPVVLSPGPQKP
# How it was run: as §1
# GABPA = target: T3, GABPA (Homo sapiens, UniProt Q06546 1-454); conditions: protein: recombinant; tags: N-terminal GST; dsDNA, one strand shown
# T3 sequence: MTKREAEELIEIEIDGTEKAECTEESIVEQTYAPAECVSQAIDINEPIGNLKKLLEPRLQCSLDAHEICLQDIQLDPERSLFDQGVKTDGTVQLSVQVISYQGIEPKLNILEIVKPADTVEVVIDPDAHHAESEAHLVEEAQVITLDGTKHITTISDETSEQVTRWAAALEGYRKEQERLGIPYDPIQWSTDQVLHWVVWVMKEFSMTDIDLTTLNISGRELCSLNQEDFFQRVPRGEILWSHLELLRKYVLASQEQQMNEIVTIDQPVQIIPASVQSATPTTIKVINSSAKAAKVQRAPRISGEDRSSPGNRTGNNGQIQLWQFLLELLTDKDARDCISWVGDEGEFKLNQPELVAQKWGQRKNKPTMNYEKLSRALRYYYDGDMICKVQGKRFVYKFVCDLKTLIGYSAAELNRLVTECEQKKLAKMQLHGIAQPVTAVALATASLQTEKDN
# How it was run: as §1
# ERG = target: T4, ERG (Homo sapiens, UniProt P11308 1-479); conditions: protein: recombinant; tags: N-terminal GST; dsDNA, one strand shown
# T4 sequence: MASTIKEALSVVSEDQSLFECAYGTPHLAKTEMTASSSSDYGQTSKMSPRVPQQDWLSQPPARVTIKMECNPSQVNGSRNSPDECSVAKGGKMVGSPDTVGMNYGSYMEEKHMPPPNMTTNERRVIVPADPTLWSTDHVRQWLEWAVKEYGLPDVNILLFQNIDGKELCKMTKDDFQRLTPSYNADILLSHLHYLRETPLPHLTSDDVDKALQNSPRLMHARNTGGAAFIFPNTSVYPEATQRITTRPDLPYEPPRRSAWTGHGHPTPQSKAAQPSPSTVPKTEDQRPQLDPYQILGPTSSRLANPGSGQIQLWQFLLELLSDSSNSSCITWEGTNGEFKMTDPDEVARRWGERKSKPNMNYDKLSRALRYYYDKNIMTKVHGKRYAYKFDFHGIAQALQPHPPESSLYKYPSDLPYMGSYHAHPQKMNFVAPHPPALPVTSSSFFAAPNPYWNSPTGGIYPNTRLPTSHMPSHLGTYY
# How it was run: as §1
# ELF1 = ELF1 (Homo sapiens, UniProt P32519 1-619); conditions: protein: recombinant; tags: N-terminal GST; dsDNA, one strand shown
# ELF1, sequence (P32519 whole entry): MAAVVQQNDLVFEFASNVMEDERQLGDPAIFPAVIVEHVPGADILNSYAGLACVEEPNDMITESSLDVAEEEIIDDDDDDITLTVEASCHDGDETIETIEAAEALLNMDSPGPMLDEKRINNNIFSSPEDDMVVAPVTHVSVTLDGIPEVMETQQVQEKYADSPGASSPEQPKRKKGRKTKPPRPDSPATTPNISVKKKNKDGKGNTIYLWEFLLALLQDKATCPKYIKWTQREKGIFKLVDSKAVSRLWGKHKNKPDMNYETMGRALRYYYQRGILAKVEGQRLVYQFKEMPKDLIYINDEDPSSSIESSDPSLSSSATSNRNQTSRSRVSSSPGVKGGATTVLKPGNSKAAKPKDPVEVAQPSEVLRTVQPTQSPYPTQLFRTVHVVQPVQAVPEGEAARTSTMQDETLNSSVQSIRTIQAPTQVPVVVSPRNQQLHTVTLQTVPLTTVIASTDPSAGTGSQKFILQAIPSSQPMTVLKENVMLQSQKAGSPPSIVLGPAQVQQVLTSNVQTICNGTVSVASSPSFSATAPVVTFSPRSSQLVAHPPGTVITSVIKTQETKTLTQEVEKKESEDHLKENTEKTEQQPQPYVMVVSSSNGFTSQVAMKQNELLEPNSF
# How it was run: as §1
# EHF = target: T5, EHF (Homo sapiens, UniProt Q9NZC4 1-300); conditions: protein: recombinant; tags: N-terminal GST; dsDNA, one strand shown
# T5 sequence: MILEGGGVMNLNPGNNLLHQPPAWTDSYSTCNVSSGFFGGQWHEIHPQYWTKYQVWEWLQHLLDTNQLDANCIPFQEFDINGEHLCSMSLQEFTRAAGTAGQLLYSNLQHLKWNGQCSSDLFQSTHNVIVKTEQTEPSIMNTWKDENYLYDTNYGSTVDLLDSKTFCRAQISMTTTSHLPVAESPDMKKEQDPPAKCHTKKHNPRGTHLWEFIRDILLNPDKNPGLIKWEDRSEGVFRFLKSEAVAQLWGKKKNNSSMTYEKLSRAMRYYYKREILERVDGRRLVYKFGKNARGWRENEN
# How it was run: as §1
# SPI1 = SPI1 (Homo sapiens, UniProt P17947 1-270); conditions: protein: recombinant; tags: N-terminal GST; dsDNA, one strand shown
# How it was run: as §1
# SPIB = SPIB (Homo sapiens, UniProt Q01892 1-262); conditions: protein: recombinant; tags: N-terminal GST; dsDNA, one strand shown
# SPIB, sequence (Q01892 whole entry): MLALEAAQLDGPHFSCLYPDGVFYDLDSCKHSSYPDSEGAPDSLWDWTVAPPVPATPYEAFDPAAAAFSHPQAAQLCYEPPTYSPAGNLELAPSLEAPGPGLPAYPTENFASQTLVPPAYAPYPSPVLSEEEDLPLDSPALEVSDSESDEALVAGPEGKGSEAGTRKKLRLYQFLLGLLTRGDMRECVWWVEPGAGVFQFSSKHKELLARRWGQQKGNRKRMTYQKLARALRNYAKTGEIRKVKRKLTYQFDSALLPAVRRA
# How it was run: as §1
# ELK3 = target: T6, ELK3 (Homo sapiens, UniProt P41970 1-407); conditions: protein: recombinant; tags: N-terminal GST; dsDNA, one strand shown
# T6 sequence: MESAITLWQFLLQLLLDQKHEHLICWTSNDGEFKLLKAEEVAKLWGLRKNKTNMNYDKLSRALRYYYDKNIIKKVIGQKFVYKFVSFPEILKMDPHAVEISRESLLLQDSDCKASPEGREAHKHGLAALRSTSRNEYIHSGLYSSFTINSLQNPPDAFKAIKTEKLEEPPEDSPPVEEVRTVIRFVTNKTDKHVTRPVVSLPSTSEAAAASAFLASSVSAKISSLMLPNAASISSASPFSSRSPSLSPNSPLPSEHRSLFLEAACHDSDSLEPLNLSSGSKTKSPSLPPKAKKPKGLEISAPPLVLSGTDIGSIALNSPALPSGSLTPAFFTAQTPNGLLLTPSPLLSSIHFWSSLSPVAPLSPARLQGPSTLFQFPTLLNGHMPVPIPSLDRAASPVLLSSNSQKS
# How it was run: as §1
# FEV = target: T7, FEV (Homo sapiens, UniProt Q99581 1-238); conditions: protein: recombinant; tags: N-terminal GST; dsDNA, one strand shown
# T7 sequence: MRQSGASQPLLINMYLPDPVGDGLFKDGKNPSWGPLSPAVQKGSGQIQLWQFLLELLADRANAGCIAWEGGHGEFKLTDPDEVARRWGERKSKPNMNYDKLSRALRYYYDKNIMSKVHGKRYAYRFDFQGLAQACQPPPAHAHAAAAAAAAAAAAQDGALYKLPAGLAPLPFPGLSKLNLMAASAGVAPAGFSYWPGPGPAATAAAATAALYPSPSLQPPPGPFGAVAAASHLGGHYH
# How it was run: as §1
# ETV5 = ETV5 (Homo sapiens, UniProt P41161 1-510); conditions: protein: recombinant; tags: N-terminal GST; dsDNA, one strand shown
# ETV5, sequence (P41161 whole entry): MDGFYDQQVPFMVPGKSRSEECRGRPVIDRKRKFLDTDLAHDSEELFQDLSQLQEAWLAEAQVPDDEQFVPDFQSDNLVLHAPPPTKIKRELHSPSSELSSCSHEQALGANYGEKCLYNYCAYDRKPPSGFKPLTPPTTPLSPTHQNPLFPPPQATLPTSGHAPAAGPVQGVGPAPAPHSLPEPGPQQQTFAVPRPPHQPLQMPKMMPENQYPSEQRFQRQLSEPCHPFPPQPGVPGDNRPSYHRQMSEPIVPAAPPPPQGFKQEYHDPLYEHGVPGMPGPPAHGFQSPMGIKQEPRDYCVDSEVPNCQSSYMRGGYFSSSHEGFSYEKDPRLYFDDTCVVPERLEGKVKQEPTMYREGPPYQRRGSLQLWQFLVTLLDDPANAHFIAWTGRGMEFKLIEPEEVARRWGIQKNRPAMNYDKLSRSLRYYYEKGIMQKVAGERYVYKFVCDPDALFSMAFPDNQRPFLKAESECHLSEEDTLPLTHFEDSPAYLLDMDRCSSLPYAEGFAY
# How it was run: as §1
# HSF1 = HSF1 (Homo sapiens, UniProt Q00613 1-529); conditions: protein: recombinant; tags: N-terminal GST; chain copies: 3; dsDNA, one strand shown
# HSF1, sequence (Q00613 whole entry): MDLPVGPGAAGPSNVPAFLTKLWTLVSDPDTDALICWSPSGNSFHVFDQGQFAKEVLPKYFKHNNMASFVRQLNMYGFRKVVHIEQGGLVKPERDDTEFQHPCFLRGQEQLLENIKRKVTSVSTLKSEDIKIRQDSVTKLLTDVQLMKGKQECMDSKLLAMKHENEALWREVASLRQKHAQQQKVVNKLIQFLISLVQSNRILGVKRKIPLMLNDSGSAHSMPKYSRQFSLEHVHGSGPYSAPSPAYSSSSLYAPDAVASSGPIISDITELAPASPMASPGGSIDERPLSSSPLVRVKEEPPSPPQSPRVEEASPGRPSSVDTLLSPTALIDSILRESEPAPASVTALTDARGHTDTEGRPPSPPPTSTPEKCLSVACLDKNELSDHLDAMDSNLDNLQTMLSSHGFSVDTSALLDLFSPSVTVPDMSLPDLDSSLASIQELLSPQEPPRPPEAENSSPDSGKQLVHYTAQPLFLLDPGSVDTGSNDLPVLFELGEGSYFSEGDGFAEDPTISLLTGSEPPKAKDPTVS
# How it was run: as §1
# SPIC = target: T8, SPIC (Homo sapiens, UniProt Q8N5J4 1-248); conditions: protein: recombinant; tags: N-terminal GST; dsDNA, one strand shown
# T8 sequence: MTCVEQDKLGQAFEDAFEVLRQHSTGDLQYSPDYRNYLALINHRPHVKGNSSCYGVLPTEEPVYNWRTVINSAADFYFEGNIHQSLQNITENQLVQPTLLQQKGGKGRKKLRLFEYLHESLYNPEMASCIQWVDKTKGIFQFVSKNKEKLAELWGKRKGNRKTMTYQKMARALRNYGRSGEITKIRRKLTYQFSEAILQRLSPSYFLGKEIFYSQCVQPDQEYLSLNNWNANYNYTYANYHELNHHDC
# How it was run: as §1
# ELF4 = ELF4 (Homo sapiens, UniProt Q99607 1-663); conditions: protein: recombinant; tags: N-terminal GST; dsDNA, one strand shown
# ELF4, sequence (Q99607 whole entry): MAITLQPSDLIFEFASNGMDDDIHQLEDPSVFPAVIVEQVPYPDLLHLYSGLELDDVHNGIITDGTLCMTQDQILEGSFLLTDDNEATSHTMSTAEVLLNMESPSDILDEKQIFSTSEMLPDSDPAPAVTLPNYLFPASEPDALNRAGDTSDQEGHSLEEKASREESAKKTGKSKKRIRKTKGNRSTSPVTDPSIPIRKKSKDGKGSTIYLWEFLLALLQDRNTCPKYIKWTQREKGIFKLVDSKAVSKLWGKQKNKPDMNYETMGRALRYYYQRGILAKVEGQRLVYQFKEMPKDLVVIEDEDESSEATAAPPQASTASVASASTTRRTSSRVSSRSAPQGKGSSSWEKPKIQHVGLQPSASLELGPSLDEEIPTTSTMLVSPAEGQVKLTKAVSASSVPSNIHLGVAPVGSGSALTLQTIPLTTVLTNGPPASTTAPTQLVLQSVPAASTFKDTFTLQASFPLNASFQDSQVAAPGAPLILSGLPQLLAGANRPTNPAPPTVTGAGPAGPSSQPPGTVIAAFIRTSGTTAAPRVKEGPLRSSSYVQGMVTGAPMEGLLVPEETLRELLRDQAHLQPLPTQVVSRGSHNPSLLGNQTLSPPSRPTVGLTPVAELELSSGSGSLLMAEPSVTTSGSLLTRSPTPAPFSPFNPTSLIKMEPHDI
# How it was run: as §1
# ELK4 = target: T9, ELK4 (Homo sapiens, UniProt P28324-2 1-405); conditions: protein: recombinant; tags: N-terminal GST; dsDNA, one strand shown
# T9 sequence: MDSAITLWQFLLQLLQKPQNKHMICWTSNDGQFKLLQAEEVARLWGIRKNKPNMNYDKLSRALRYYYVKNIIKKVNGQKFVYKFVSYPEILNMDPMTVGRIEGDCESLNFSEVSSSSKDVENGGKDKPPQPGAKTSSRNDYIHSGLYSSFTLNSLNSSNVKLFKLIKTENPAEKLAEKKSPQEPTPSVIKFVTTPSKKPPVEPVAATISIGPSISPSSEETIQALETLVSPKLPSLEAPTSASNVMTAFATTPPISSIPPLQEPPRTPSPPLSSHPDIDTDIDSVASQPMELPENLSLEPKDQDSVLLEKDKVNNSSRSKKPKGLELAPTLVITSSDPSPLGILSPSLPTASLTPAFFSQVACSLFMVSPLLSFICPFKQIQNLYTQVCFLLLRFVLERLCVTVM
# How it was run: as §1
# ETV2 = target: T10, ETV2 (Homo sapiens, UniProt O00321 1-342); conditions: protein: recombinant; tags: N-terminal GST; dsDNA, one strand shown
# T10 sequence: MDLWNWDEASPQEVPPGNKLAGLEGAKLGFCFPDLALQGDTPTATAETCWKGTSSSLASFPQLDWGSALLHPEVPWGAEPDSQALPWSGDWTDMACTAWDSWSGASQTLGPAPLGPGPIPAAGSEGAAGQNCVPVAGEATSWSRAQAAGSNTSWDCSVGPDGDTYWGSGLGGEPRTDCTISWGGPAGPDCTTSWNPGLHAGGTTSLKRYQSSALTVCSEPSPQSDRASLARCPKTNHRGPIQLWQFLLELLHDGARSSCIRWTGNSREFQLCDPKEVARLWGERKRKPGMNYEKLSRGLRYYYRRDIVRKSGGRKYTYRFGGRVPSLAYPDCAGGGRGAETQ
# How it was run: as §1
# ELF3 = target: T11, ELF3 (Homo sapiens, UniProt P78545 1-371); conditions: protein: recombinant; tags: N-terminal GST; dsDNA, one strand shown
# T11 sequence: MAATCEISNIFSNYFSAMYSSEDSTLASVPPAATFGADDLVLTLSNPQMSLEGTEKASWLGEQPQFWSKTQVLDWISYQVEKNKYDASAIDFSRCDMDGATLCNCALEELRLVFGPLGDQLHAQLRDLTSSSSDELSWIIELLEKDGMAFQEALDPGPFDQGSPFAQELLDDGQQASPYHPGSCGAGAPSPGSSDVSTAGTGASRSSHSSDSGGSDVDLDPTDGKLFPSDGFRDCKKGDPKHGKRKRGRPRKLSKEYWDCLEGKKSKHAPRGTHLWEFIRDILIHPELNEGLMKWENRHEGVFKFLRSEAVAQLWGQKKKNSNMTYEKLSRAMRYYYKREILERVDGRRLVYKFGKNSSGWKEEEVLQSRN
# How it was run: as §1
# CRX = CRX (Homo sapiens, UniProt O43186 1-299); conditions: protein: recombinant; tags: N-terminal GST; dsDNA, one strand shown
# CRX, sequence (O43186 whole entry): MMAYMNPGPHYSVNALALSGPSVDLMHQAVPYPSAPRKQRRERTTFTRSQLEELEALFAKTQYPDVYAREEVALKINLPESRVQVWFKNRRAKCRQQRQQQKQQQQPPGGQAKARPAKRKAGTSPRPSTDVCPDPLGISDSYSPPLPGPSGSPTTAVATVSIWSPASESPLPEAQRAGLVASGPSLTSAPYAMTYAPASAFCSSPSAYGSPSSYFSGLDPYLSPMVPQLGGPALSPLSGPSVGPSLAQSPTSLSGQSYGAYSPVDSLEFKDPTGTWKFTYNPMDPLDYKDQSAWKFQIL
# How it was run: as §1
# ETV1 = ETV1 (Homo sapiens, UniProt P50549 1-477); conditions: protein: recombinant; tags: N-terminal GST; dsDNA, one strand shown
# ETV1, sequence (P50549 whole entry): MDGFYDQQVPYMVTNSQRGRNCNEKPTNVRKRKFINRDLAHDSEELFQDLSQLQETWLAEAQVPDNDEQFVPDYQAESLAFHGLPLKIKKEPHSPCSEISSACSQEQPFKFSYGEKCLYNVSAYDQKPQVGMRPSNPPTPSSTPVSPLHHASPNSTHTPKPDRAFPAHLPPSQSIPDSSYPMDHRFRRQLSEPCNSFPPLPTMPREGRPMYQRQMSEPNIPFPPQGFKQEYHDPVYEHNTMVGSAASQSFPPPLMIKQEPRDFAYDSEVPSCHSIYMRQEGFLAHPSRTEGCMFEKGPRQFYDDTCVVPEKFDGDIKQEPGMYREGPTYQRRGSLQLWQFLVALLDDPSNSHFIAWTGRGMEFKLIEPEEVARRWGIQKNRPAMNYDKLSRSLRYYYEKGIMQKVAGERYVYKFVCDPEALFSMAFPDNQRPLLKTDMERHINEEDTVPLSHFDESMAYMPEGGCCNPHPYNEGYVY
# How it was run: as §1
sequence,measurement,setting,value
TAAGAA,binding signal,FLI1,"1.09 fold enrichment (6-mer frequency, TF over GST control)"
same,binding signal,ELK1,"1.1 fold enrichment (6-mer frequency, TF over GST control)"
same,binding signal,GABPA,"1.15 fold enrichment (6-mer frequency, TF over GST control)"
same,binding signal,ERG,"1.05 fold enrichment (6-mer frequency, TF over GST control)"
same,binding signal,ELF1,"1.04 fold enrichment (6-mer frequency, TF over GST control)"
same,binding signal,EHF,"1.04 fold enrichment (6-mer frequency, TF over GST control)"
same,binding signal,SPI1,"1.12 fold enrichment (6-mer frequency, TF over GST control)"
same,binding signal,SPIB,"1.04 fold enrichment (6-mer frequency, TF over GST control)"
same,binding signal,ELK3,"1.15 fold enrichment (6-mer frequency, TF over GST control)"
same,binding signal,FEV,"1.05 fold enrichment (6-mer frequency, TF over GST control)"
same,binding signal,ETV5,"1.1 fold enrichment (6-mer frequency, TF over GST control)"
same,binding signal,HSF1,"1.77 fold enrichment (6-mer frequency, TF over GST control)"
same,binding signal,SPIC,"1.21 fold enrichment (6-mer frequency, TF over GST control)"
same,binding signal,ELF4,"1.13 fold enrichment (6-mer frequency, TF over GST control)"
same,binding signal,ELK4,"1.09 fold enrichment (6-mer frequency, TF over GST control)"
same,binding signal,ETV2,"1.2 fold enrichment (6-mer frequency, TF over GST control)"
same,binding signal,ELF3,"1.02 fold enrichment (6-mer frequency, TF over GST control)"
same,binding signal,CRX,"1.96 fold enrichment (6-mer frequency, TF over GST control)"
same,binding signal,ETV1,"1.13 fold enrichment (6-mer frequency, TF over GST control)"
